Rows were chosen to be rich in hits. Some 2.2% of all compounds tested hit in one or more screens of this group.
FBPA Giardia inh: Giardia lamblia aldolase inhibition; purified Giardia FBPA; AID 2451; Potency, µM (series often up to 59.6 µM), hits mostly inhibitors; 0.71% of 290,000 active; active = well fitted inhibition curve with a large enough effect; inconclusive = small, poorly fitted or top-dose-only effect, or effect the other way; note: nearly all actives have a fitted effect of over 55% in size
Target sequence (A8B2U2 whole entry, looked up): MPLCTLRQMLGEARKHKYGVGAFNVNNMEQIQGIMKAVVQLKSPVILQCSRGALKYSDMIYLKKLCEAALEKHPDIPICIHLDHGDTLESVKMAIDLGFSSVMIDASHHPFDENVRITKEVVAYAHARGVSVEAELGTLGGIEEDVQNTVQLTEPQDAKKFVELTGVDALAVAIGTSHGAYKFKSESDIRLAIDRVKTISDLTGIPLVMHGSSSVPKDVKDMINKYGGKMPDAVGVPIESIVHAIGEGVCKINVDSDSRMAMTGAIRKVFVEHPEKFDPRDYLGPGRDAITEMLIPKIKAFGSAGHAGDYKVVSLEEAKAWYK
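40 nM FBPA preincubated 10 min at RT with compound (up to 57.5 uM final), then substrate plus GAPDH/TPI/NAD/arsenate coupling and diaphorase/resazurin added. Fluorescence read after 20 min at RT, 525/598 nm.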
FMDV antiviral: foot and mouth disease virus antiviral activity; AID 1159524; FMDV antiviral cell-based qHTS; 1.2% of 410,000 active; Potency, µM (doses to about 57.9 µM), usual class: inhibitors; calls by dose curve; tested in HEK293T cells; note: read-out not given here; nearly all actives have a fitted effect of over 45% in size
Vaccinia mCherry: inhibitors of vaccinia virus infection (mCherry reporter signal); Vaccinia virus mCherry reporter infection, fluorescence; AID 720579; Potency, µM (doses to about 36.5 µM), actives largely listed as inhibitors; 0.63% of 310,000 active; calls by dose curve; tested in A549 cells; note: nearly all actives have a fitted effect of over 35% in size
VACV Venus inh: inhibitors of vaccinia virus (Venus reporter) | AID 720580 | Potency, µM (doses to about 36.5 µM), actives largely listed as inhibitors | 0.46% of 330,000 active | Vaccinia virus Venus reporter expression, fluorescence; calls by dose curve; tested in A549 cells; note: nearly all actives have a fitted effect of over 30% in size
Numbers stand for hits.

How did O=C(/C=C/c1ccc(Cl)cc1)N1CCN(c2ccc([N+](=O)[O-])c(N3CCOCC3)c2)CC1 do in these assays?
FBPA Giardia inh: inactive; FMDV antiviral: 14.1µM; Vaccinia mCherry: inactive; VACV Venus inh: inactive

Results for COc1cc(=O)n2c(c1C(=O)N(C)Cc1nonc1C)CCN(Cc1cccc3ccccc13)CC2 ?
FMDV antiviral: inactive; Vaccinia mCherry: inactive; VACV Venus inh: inactive

What do the screens show for `Cc1cc(C)c(NC(=S)NCC2CCN(C(C)c3ccccc3)C2)c(C)c1` (configuration not stated)?
FBPA Giardia inh: 1.99µM; FMDV antiviral: inactive; Vaccinia mCherry: inactive; VACV Venus inh: inactive

How did Fc1ccc(NC(=S)NN=Cc2ccccc2Cl)cc1 do in these assays?
FMDV antiviral: inactive; Vaccinia mCherry: inactive; VACV Venus inh: inactive

What do the screens show for `CCOC(=O)c1ccccc1NC(=O)C1CCN(c2ncnc3sc(C)c(C)c23)CC1`?
FMDV antiviral: inconclusive; Vaccinia mCherry: inactive; VACV Venus inh: inactive

Results for Cc1noc(-c2ccc(Cl)cc2)c1C(=O)O/N=C(\N)c1ccc(C(C)(C)C)cc1 ?
FBPA Giardia inh: inactive; FMDV antiviral: 25µM; Vaccinia mCherry: inactive; VACV Venus inh: inactive

How did CC(=O)Nc1sc2c(c1C(N)=O)CCN(Cc1ccccc1)C2 do in these assays?
FBPA Giardia inh: inactive; FMDV antiviral: inactive; Vaccinia mCherry: inactive; VACV Venus inh: inactive

How did Nc1nc(NCCc2ccccc2)nc(NCc2ccccc2)c1[N+](=O)[O-] do in these assays?
FBPA Giardia inh: inactive; FMDV antiviral: inactive

What do the screens show for `Cc1cc(O)c(C(=O)/C=C/c2ccccc2Br)c(=O)o1`?
FBPA Giardia inh: inactive; FMDV antiviral: 11.2µM; Vaccinia mCherry: inactive; VACV Venus inh: inactive

What do the screens show for `CC(C)(C)OC(=O)NCCCCCc1cn([C@@H](CO)C(=O)NCCCCCCCCCCC(=O)N2CCN(C(=O)OC(C)(C)C)CC2)nn1`?
FMDV antiviral: 7.08µM; Vaccinia mCherry: inconclusive; VACV Venus inh: inconclusive

Results for CCc1nc(Nc2cccc(O)c2)c2oc3ccccc3c2n1 ?
FBPA Giardia inh: inactive; FMDV antiviral: 22.4µM

How did CC(C)(C)OC(=O)NCc1ccc(CNC(=O)c2nc[nH]c2C(=O)NCc2ccccc2)cc1 do in these assays?
FMDV antiviral: inconclusive; Vaccinia mCherry: inactive; VACV Venus inh: inactive

What do the screens show for `O=C(/C=C/c1ccc([N+](=O)[O-])cc1)c1ccccc(=O)c1O`?
FMDV antiviral: 13µM; Vaccinia mCherry: inconclusive; VACV Venus inh: inactive

Results for COc1ccc(-c2cc(C(=O)Nc3cc(C)n(Cc4ccc(Cl)cc4)n3)no2)cc1OC ?
FBPA Giardia inh: inactive; FMDV antiviral: 3.55µM; Vaccinia mCherry: inconclusive; VACV Venus inh: inconclusive

What do the screens show for `CSCC[C@H](NC(=O)[C@H](Cc1ccccc1)NC(=O)[C@H](Cc1cnc[nH]1)NC(=O)CNC(=O)[C@@H](NC(=O)[C@H](C)NC(=O)[C@H](Cc1c[nH]c2ccccc12)NC(=O)[C@H](CCC(N)=O)NC(=O)[C@@H]1CCCN1C(=O)[C@@H](NC(=O)[C@@H]1CCC(=O)N1)C(C)C)C(C)C)C(N)=O`?
FBPA Giardia inh: inactive

Results for Cc1ccc(S(=O)(=O)CCC(=O)Nc2nnc(-c3cccs3)o2)cc1 ?
FMDV antiviral: inactive; Vaccinia mCherry: 10µM; VACV Venus inh: inconclusive

How did CC(C)(C)OC(=O)N(CCc1ccccc1)Cc1ccc(OCc2cccc(NC(=O)C3CCC3)c2)cc1 do in these assays?
FMDV antiviral: inconclusive; Vaccinia mCherry: inactive; VACV Venus inh: inactive

How did O=C(O)CSc1cc(NS(=O)(=O)c2cccc([N+](=O)[O-])c2)c2ccccc2c1O do in these assays?
FBPA Giardia inh: 2.5µM; FMDV antiviral: 10µM; Vaccinia mCherry: 10µM; VACV Venus inh: inconclusive

Results for Cn1c(=O)n(CCc2ccccc2)c(=O)c2c1nc1n2CCCN1Cc1ccccc1 ?
FBPA Giardia inh: inactive; FMDV antiviral: 20µM; VACV Venus inh: inactive

How did Nc1c(Cl)cc(/C=C2\C=Cc3ccccc32)cc1Cl do in these assays?
Vaccinia mCherry: inactive; VACV Venus inh: inactive

What do the screens show for `N#Cc1ccc(S(=O)(=O)N2CCN(c3nc(-c4cccs4)nc4ccccc34)CC2)cc1`?
Vaccinia mCherry: inactive; VACV Venus inh: inactive

What do the screens show for `c1ccc(-c2sc3ccccc3c2-c2ccc(OCCN3CCCCC3)cc2)cc1`?
FMDV antiviral: inactive; Vaccinia mCherry: inactive; VACV Venus inh: inactive

How did Oc1ccccc1C1C=C(c2ccc3c(c2)OCO3)NC(c2ccc(Br)cc2)N1 (configuration not stated) do in these assays?
Vaccinia mCherry: inactive; VACV Venus inh: inactive

Results for Nc1ccccc1S(=O)(=O)Nc1cccc2cccnc12 ?
FBPA Giardia inh: 14.1µM

Results for N#Cc1nc(COc2ccc(-c3ccccc3)cc2)oc1N1CCC(C(N)=O)CC1 ?
Vaccinia mCherry: inactive; VACV Venus inh: inactive

How did Nc1nc(F)nc2c1ncn2[C@@H]1O[C@H](CO)[C@@H](O)[C@@H]1O do in these assays?
FBPA Giardia inh: inactive; FMDV antiviral: inactive; Vaccinia mCherry: 3.16µM; VACV Venus inh: 7.08µM

How did COc1cccc(CN(C)C(=O)CNC(=O)c2sc3ccccc3c2Cl)c1OC do in these assays?
FMDV antiviral: 40µM; Vaccinia mCherry: inactive; VACV Venus inh: inactive

Results for O=C(N/N=C(\Cc1ncc[nH]1)c1ccccc1)c1cccnc1 ?
FBPA Giardia inh: inconclusive; FMDV antiviral: inactive; Vaccinia mCherry: 11.2µM; VACV Venus inh: inconclusive

What do the screens show for `CCOc1ccc(OCC(=O)Nc2nccs2)cc1`?
FBPA Giardia inh: inactive; FMDV antiviral: 8.91µM; Vaccinia mCherry: inactive; VACV Venus inh: inactive

Results for Cc1ccc(Sc2ccc(NC(=O)CCl)cc2)c(C)c1 ?
FBPA Giardia inh: inactive; FMDV antiviral: 32µM

Screening data as filed in PubChem BioAssay.
